The supplement of paper PMC9262897, “Low-cost anti-mycobacterial drug discovery using engineered E. coli” (Nature Communications, 2022)
Counter-ions that a name gives are not always drawn. ± gives the standard deviation of the averaged measurements.

Columns and labels:
Test in all cases: growth (OD600 after 10 h); higher = more growth (less inhibition)
[1] = test system: E. coli TESEC Alr+ wild-type control; settings: compound 0.1 mM; raw OD600 reference: median of DMSO wells 0.241, cell-free background 0.041
Procedure: (§1)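 TESEC Mtb Alr E. coli, or the Alr+ wild-type control, in 384-well plates with Prestwick library compounds at 0.1 mM and 1% DMSO, across arabinose induction levels of 1E3 to 1E7 nM. Growth is read as OD600 after 10 h at 37 °C in triplicate biological replicates.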

E. coli TESEC Mtb Alr [2] = settings: compound 0.1 mM
Procedure: as §1

E. coli TESEC Mtb Asd = settings: compound 0.1 mM
Procedure: (§2)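 TESEC E. coli strains in which the native enzyme is deleted and replaced by arabinose-inducible Mtb Asd, DapB, CysH or TrpD, each grown in its selective medium. Strains were screened against the Prestwick library at 0.1 mM and 1% DMSO in 384-well format at low and high arabinose induction. Growth is read as OD600 after 10 h in triplicate.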

E. coli TESEC Mtb DapB = settings: compound 0.1 mM
Procedure: as §2

[3] = test system: E. coli TESEC Alr+ wild-type control; settings: compound 0.1 mM; raw OD600 reference: median of DMSO wells 0.49, cell-free background 0.052
Procedure: (§3)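 TESEC Mtb Alr E. coli (ΔaraC ΔtolC ΔentC Δalr ΔdadX, arabinose-inducible Mtb Alr) or the Alr+ wild-type control strain, grown in defined M9-fructose medium without D-alanine in 96-well plates with Prestwick library compounds at 0.1 mM and 1% DMSO. Low Alr induction is 0.1 µM arabinose and high induction is 10 mM arabinose.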

E. coli TESEC Mtb Alr [4] = settings: compound 0.1 mM; remark: listed apart in the source
Procedure: as §3

[5] = arabinose 1000 nM, raw OD600 reference: median of DMSO wells 0.294, cell-free background 0.041
[6] = arabinose 10000 nM, raw OD600 reference: median of DMSO wells 0.264, cell-free background 0.041
[7] = arabinose 100000 nM, raw OD600 reference: median of DMSO wells 0.201, cell-free background 0.041
[8] = arabinose 1000000 nM, raw OD600 reference: median of DMSO wells 0.193, cell-free background 0.041
[9] = arabinose 10000000 nM, raw OD600 reference: median of DMSO wells 0.146, cell-free background 0.041
[10] = arabinose induction (level): High, raw OD600 reference: median of DMSO wells 0.331, cell-free background 0.041
[11] = arabinose induction (level): Low, raw OD600 reference: median of DMSO wells 0.417, cell-free background 0.041
[12] = arabinose induction (level): High, raw OD600 reference: median of DMSO wells […], cell-free background 0.041
[13] = arabinose induction (level): Low, raw OD600 reference: median of DMSO wells 0.227, cell-free background 0.041
[14] = arabinose 100 nM, raw OD600 reference: median of DMSO wells 0.413, cell-free background 0.052
[15] = arabinose 10000000 nM, raw OD600 reference: median of DMSO wells […], cell-free background 0.052

| SMILES | growth [1] | growth (E. coli TESEC Mtb Alr [2]; [5]) | growth (E. coli TESEC Mtb Alr [2]; [6]) | growth (E. coli TESEC Mtb Alr [2]; [7]) | growth (E. coli TESEC Mtb Alr [2]; [8]) | growth (E. coli TESEC Mtb Alr [2]; [9]) | growth (E. coli TESEC Mtb Asd; [10]) | growth (E. coli TESEC Mtb Asd; [11]) | growth (E. coli TESEC Mtb DapB; [12]) | growth (E. coli TESEC Mtb DapB; [13]) | growth [3] | growth (E. coli TESEC Mtb Alr [4]; [14]) | growth (E. coli TESEC Mtb Alr [4]; [15]) |
| --- | --- | --- | --- | --- | --- | --- | --- | --- | --- | --- | --- | --- | --- |
| NS(=O)(=O)c1cc2c(cc1Cl)NCNS2(=O)=O [Hydrochlorothiazide] | 0.245 ± 0.0063 | 0.282 ± 0.019 | 0.255 ± 0.006 | 0.234 ± 0.011 | 0.166 ± 0.0054 | 0.14 ± 0.0039 | 0.367 ± 0.053 | 0.408 ± 0.031 | 0.201 ± 0.013 | 0.244 ± 0.027 | 0.448 ± 0.062 | 0.41 ± 0.014 | 0.367 ± 0.019 |
| CC(CN1c2ccccc2Sc2ccccc21)N(C)C (stereo unspecified) [Promethazine hydrochloride] | 0.197 ± 0.0039 | 0.215 ± 0.013 | 0.2742 ± 0.0025 | 0.197 ± 0.018 | 0.13 ± 0.0016 | 0.157 ± 0.004 | 0.139 ± 0.0045 | 0.254 ± 0.021 | 0.221 ± 0.016 | 0.245 ± 0.012 | 0.456 ± 0.026 | 0.409 ± 0.014 | 0.334 ± 0.0051 |
| N[C@@H]1CCCCN(c2c(F)cc3c(=O)c(C(=O)O)cn(C4CC4)c3c2Cl)C1 [Besifloxacin hydrochloride] | 0.04153 ± 0.00035 | 0.0427 ± 0.002 | 0.0401 ± 0.00026 | 0.0447 ± 0.0037 | 0.0402 ± 0.00095 | 0.0414 ± 0.0011 | 0.0501 ± 0.0019 | 0.0463 ± 0.00069 | 0.0491 ± 0.0014 | 0.0491 ± 0.001 | 0.0537 ± 0.00057 | 0.05447 ± 0.00045 | 0.053 ± 0.0011 |
| CNC(=C[N+](=O)[O-])NCCSCc1csc(CN(C)C)n1 [Nizatidine] | 0.241 ± 0.0083 | 0.301 ± 0.018 | 0.274 ± 0.0044 | 0.21 ± 0.015 | 0.189 ± 0.0052 | 0.14 ± 0.0024 | 0.368 ± 0.033 | 0.438 ± 0.012 | 0.205 ± 0.019 | 0.228 ± 0.025 | 0.561 ± 0.066 | 0.408 ± 0.015 | 0.342 ± 0.01 |
| Brc1c(NC2=NCCN2)ccc2nccnc12 [Brimondine L-Tartrate] | 0.209 ± 0.0033 | 0.2878 ± 0.0023 | 0.26 ± 0.0099 | 0.187 ± 0.016 | 0.172 ± 0.011 | 0.152 ± 0.0034 | 0.271 ± 0.038 | 0.368 ± 0.061 | 0.19 ± 0.02 | 0.237 ± 0.033 | 0.46 ± 0.032 | 0.416 ± 0.015 | 0.343 ± 0.004 |
| CN(C)C(=O)C(CCN1CCC(O)(c2ccc(Cl)cc2)CC1)(c1ccccc1)c1ccccc1 [Loperamide hydrochloride] | 0.0426 ± 0.00061 | 0.0401 ± 0.00042 | 0.0402 ± 0.00044 | 0.0412 ± 0.00047 | 0.0404 ± 0.0001 | 0.04237 ± 0.00015 | 0.0486 ± 0.00055 | 0.0487 ± 0.00055 | 0.0489 ± 0.00058 | 0.0571 ± 0.017 | 0.0784 ± 0.034 | 0.4189 ± 0.00099 | 0.0518 ± 0.00072 |
| CCC(C)(CN(C)C)OC(=O)c1ccccc1 (stereo unspecified) [Amyleine hydrochloride] | 0.233 ± 0.0066 | 0.252 ± 0.052 | 0.266 ± 0.0091 | 0.183 ± 0.011 | 0.173 ± 0.0043 | 0.142 ± 0.0057 | 0.26 ± 0.076 | 0.435 ± 0.058 | 0.195 ± 0.027 | 0.209 ± 0.0057 | 0.586 ± 0.017 | 0.411 ± 0.0066 | 0.333 ± 0.021 |
| COC(=O)Nc1nc2cc(C(=O)c3ccccc3)ccc2[nH]1 [Mebendazole] | 0.202 ± 0.005 | 0.245 ± 0.021 | 0.269 ± 0.0042 | 0.189 ± 0.011 | 0.168 ± 0.0043 | 0.159 ± 0.0019 | 0.306 ± 0.021 | 0.398 ± 0.078 | 0.206 ± 0.017 | 0.273 ± 0.053 | 0.588 ± 0.031 | 0.413 ± 0.0078 | 0.342 ± 0.017 |
| CC(NCCc1ccc(O)cc1)C(O)c1ccc(O)cc1 (stereo unspecified) [Ritodrine hydrochloride] | 0.234 ± 0.0026 | 0.313 ± 0.011 | 0.2537 ± 0.0014 | 0.21 ± 0.032 | 0.176 ± 0.0022 | 0.144 ± 0.0063 | 0.251 ± 0.027 | 0.348 ± 0.055 | 0.179 ± 0.0043 | 0.185 ± 0.01 | 0.56 ± 0.074 | 0.408 ± 0.0081 | 0.36 ± 0.019 |
| CC(=O)SCC(Cc1ccccc1)C(=O)NCC(=O)OCc1ccccc1 (stereo unspecified) [Racecadotril] | 0.183 ± 0.0055 | 0.26 ± 0.016 | 0.241 ± 0.011 | 0.23 ± 0.022 | 0.132 ± 0.0014 | 0.189 ± 0.0054 | 0.28 ± 0.053 | 0.215 ± 0.013 | 0.172 ± 0.012 | 0.24 ± 0.023 | 0.502 ± 0.028 | 0.398 ± 0.0054 | 0.298 ± 0.0095 |
| CCCNC(C)C(=O)Nc1c(C)csc1C(=O)OC (stereo unspecified) [Articaine hydrochloride] | 0.249 ± 0.0025 | 0.3163 ± 0.0008 | 0.266 ± 0.0049 | 0.213 ± 0.013 | 0.162 ± 0.0036 | 0.147 ± 0.0054 | 0.257 ± 0.064 | 0.442 ± 0.02 | 0.205 ± 0.016 | 0.236 ± 0.043 | 0.47 ± 0.023 | 0.407 ± 0.015 | 0.316 ± 0.021 |
| COc1ccccc1OCC(O)COC(N)=O (stereo unspecified) [Methocarbamol] | 0.2535 ± 0.00091 | 0.282 ± 0.0088 | 0.275 ± 0.012 | 0.218 ± 0.018 | 0.187 ± 0.0043 | 0.141 ± 0.006 | 0.292 ± 0.018 | 0.397 ± 0.058 | 0.178 ± 0.012 | 0.183 ± 0.018 | 0.509 ± 0.11 | 0.412 ± 0.0098 | 0.347 ± 0.0072 |
| Cc1ccc(-c2ncc(Cl)cc2-c2ccc(S(C)(=O)=O)cc2)cn1 [Etoricoxib] | 0.17 ± 0.0023 | 0.241 ± 0.006 | 0.213 ± 0.0045 | 0.184 ± 0.014 | 0.15 ± 0.0079 | 0.161 ± 0.0033 | 0.266 ± 0.076 | 0.241 ± 0.0033 | 0.204 ± 0.031 | 0.261 ± 0.029 | 0.388 ± 0.0074 | 0.414 ± 0.0091 | 0.281 ± 0.018 |
| COc1cc(C(=O)N2CCOCC2)cc(OC)c1OC [Trimetozine] | 0.253 ± 0.004 | 0.313 ± 0.014 | 0.2694 ± 0.0015 | 0.22 ± 0.0037 | 0.203 ± 0.023 | 0.14 ± 0.0052 | 0.288 ± 0.0085 | 0.441 ± 0.018 | 0.192 ± 0.02 | 0.229 ± 0.0089 | 0.616 ± 0.021 | 0.401 ± 0.0073 | 0.363 ± 0.0044 |
| CCN1CCN(C(=O)N[C@@H](C(=O)N[C@@H]2C(=O)N3C(C(=O)O)=C(CSc4nnnn4C)CS[C@H]23)c2ccc(O)cc2)C(=O)C1=O [Cefoperazone dihydrate] | 0.2999 ± 0.0024 | 0.321 ± 0.0082 | 0.221 ± 0.0032 | 0.3 ± 0.0043 | 0.182 ± 0.0037 | 0.1843 ± 0.0004 | 0.413 ± 0.016 | 0.417 ± 0.087 | 0.201 ± 0.0085 | 0.239 ± 0.042 | 0.512 ± 0.039 | 0.221 ± 0.078 | 0.341 ± 0.025 |
| O=C(NCCN1CCOCC1)c1ccc(Cl)cc1 [Moclobemide] | 0.233 ± 0.0068 | 0.287 ± 0.0083 | 0.25 ± 0.0059 | 0.225 ± 0.032 | 0.177 ± 0.013 | 0.136 ± 0.0024 | 0.323 ± 0.11 | 0.395 ± 0.14 | 0.191 ± 0.0078 | 0.217 ± 0.025 | 0.615 ± 0.038 | 0.416 ± 0.0096 | 0.338 ± 0.009 |
| O=C(O)Cc1ccc(-c2ccccc2)cc1 [Felbinac] | 0.235 ± 0.0055 | 0.277 ± 0.023 | 0.245 ± 0.0027 | 0.163 ± 0.0054 | 0.173 ± 0.0071 | 0.1221 ± 0.00095 | 0.273 ± 0.054 | 0.434 ± 0.02 | 0.194 ± 0.014 | 0.206 ± 0.022 | 0.575 ± 0.04 | 0.396 ± 0.014 | 0.305 ± 0.0053 |
